# Test results taken from PubChem BioAssay.
# “And” between values parts separate entries of the source, which are not always exact repeats. Identical values can stand only once. For some assays here: Potency and affinity values are given separately. The list shows a part of the results. The source made the active and inactive calls.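 The calls were made as follows, unless noted: active = fitted half-maximal concentration within 10 nM to 100 µM, steepness 0.5 to 2, significant signal drop, low assay interference; inactive = the rest.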
# Columns and labels:
# [1] = molecular target: Cell division control protein 42 homolog (Homo sapiens) (UniProt P60953); assay: activated mutant Cdc42 GTP-binding inhibitors, dose response, biochemical, multiplex bead flow cytometry, Bodipy-FL-GTP (AID 1333;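 active = fitted half-maximal concentration within the tested dose range, moderate curve steepness, a statistically real signal drop, and little compound fluorescence or tag-binding interference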)
# [2] = molecular target: Cell division control protein 42 homolog (Homo sapiens) (UniProt P60953); assay: wildtype Cdc42 GTP-binding inhibitors, dose response, biochemical, multiplex bead flow cytometry, Bodipy-FL-GTP (AID 1334;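 active = fitted half-maximal concentration within the tested range, moderate curve steepness, significant signal drop, and little compound fluorescence or bead-linkage interference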); settings: bead-based flow cytometry, Bodipy-FL-GTP binding to GST-Cdc42; at 100 µM (top of the series) unless noted
# [3] = molecular target: GTPase HRas (Homo sapiens) (UniProt P01112); assay: inhibitors of GTP binding to wildtype Ras, dose response, biochemical, multiplex bead flow cytometry (AID 1335); settings: bead-based flow cytometry, Bodipy-GTP binding to GST-Ras; at 100 µM (top of the series) unless noted
# [4] = system: Ras-related protein Rab-7a (dog), GTP binding; assay: Rab7 GTP binding inhibitors, potency, dose response, biochemical, wildtype, multiplex bead flow cytometry (AID 1336; call rule not given here)
# [5] = molecular target: Ras-related C3 botulinum toxin substrate 1 (Homo sapiens) (UniProt P63000); assay: wildtype Rac1 GTP binding inhibitors, dose response, biochemical, multiplex bead flow cytometry (AID 1340;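 active = dose curve with midpoint inside tested range, moderate steepness, plateau gap beyond fit error, low compound glow and bead-link interference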); settings: GST-Rac1 beads, Bodipy-FL-GTP binding; at 100 µM (top of the series) unless noted
# [6] = molecular target: GTPase HRas (Homo sapiens) (UniProt P01112); assay: activated Ras mutant GTP binding inhibitors, dose response, biochemical, multiplex bead flow cytometry (AID 1341;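 active = dose-response curve with midpoint inside the tested range, moderate steepness, significant amplitude and little compound fluorescence or bead-attachment interference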;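 also: GST-tagged constitutively activated Ras mutant immobilized on beads and multiplexed with other GTPases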)
# [7] = RPL19A-GFP modulators, yeast TOR pathway, confirmation, cell-based, S. cerevisiae, flow cytometry, cherry picks, mother/daughter gates (AID 2270;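 active = GFP response below 50% of the DMSO control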); settings: S. cerevisiae RPL19A-GFP strain, 3 h, at 10 µM, stronger effect = lower value, 100 = same GFP as DMSO wells
# [8] = LAP4-GFP expression modulators in yeast, confirmation, cell-based, cherry picks, flow cytometry, mother/daughter gates (AID 2271;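 active = GFP response above 150% of the DMSO control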;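 also: ratio of sample to DMSO plate mean so 100% equals DMSO level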); settings: S. cerevisiae LAP4-GFP strain, 3 h, at 10 µM, stronger effect = higher value, 100 means same as DMSO control
# [9] = modulators of MEP2-GFP levels in yeast, confirmation, S. cerevisiae, flow cytometry GFP, cherry picks (AID 2272;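 active = GFP response above 150% of the DMSO control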;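 also: ratio of well signal to plate DMSO mean so 100% equals DMSO level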); settings: S. cerevisiae MEP2-GFP strain, 3 h, at 10 µM, stronger effect = higher value
# [10] = AGP1-GFP expression modulators, hit retest, confirmation, cell-based, flow cytometry, S. cerevisiae, cherry picks (AID 2273;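 active = GFP response above 150% of the DMSO level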;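 also: median GFP channel fluorescence over the whole cell population gate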); settings: S. cerevisiae AGP1-GFP strain, 3 h, at 10 µM
# [11] = modulators of CIT2-GFP expression in yeast, confirmation, S. cerevisiae, GFP fusion, cherry picks, mother/daughter gates (AID 2274;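 active = GFP response above 150% of the DMSO level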); settings: S. cerevisiae CIT2-GFP strain, flow cytometry, 3 h, at 10 µM, stronger effect = higher value
# [12] = molecular target: Regulator of G-protein signaling 16 (Homo sapiens) (UniProt O15492); assay: modulators of RGS–Galpha-o binding, primary screen, biochemical, multiplexed beads, flow cytometry, RGS4/7/8/16/19 (AID 1504); settings: multiplexed bead flow cytometry, measured here: RGS16 interaction, at 10 µM;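 also: fluorescently labeled Galpha-o bound to GDP with aluminium fluoride binding biotinylated RGS beads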
# [13] = molecular target: Regulator of G-protein signaling 19 (Homo sapiens) (UniProt P49795); assay: as above; settings: multiplexed bead flow cytometry, measured here: RGS19 interaction, at 10 µM
# [14] = molecular target: Regulator of G-protein signaling 7 (Homo sapiens) (UniProt P49802); assay: as above; settings: multiplexed bead flow cytometry, measured here: RGS7 interaction, at 10 µM
# [15] = molecular target: Regulator of G-protein signaling 8 (Homo sapiens) (UniProt P57771); assay: as above; settings: multiplexed bead flow cytometry, measured here: RGS8 interaction, at 10 µM
# [16] = disruption of biotin probe capture by avidin, counter-screen for RGS protein interaction modulators, biochemical, flow cytometry, bead-based (AID 1783;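 active = inhibition above 50%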;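 also: median green fluorescence of gated singlet beads compared with DMSO control wells; 0% = DMSO wells and 100% = complete loss of bead fluorescence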); settings: streptavidin beads, fluorescein-biotin binding; at 10 µM, stronger effect = higher value
# [17] = molecular target: Guanine nucleotide-binding protein G(o) subunit alpha (Homo sapiens) (UniProt P09471); assay: RGS8-Galphao binding modulators, confirmation, biochemical, multiplexed bead flow cytometry, single concentration (AID 1836; in the data active = binding response below about 72% or above about 130%; inactive = in between;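 also: Galphao activated as GDP AlF4 complex before binding bead RGS8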); settings: bead-based flow cytometry RGS8-Galphao binding, fluorescence; at 10 µM; actives lie on both sides
# [18] = molecular target: Guanine nucleotide-binding protein G(o) subunit alpha (Homo sapiens) (UniProt P09471); assay: RGS7-Galphao binding modulators, confirmation, biochemical, multiplexed bead flow cytometry, single concentration (AID 1837; in the data active = response below about 75% or above about 130%; inactive = in between;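 also: fluorescent Galphao activated with GDP and aluminum fluoride binding bead-coupled RGS7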); settings: bead-based flow cytometry RGS7-Galphao binding; at 10 µM; actives lie on both sides
# [19] = molecular target: Regulator of G-protein signaling 16 (Homo sapiens) + Guanine nucleotide-binding protein G(o) subunit alpha (Homo sapiens) (UniProt O15492+P09471); assay: modulators of RGS16-Galphao protein binding, confirmation, biochemical, single concentration, multiplexed bead flow cytometry (AID 1838; in the data active = response below about 74% or above about 130%; inactive = in between;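 also: Galphao activated as the GDP aluminium fluoride complex binding bead-coupled RGS16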); settings: bead-based flow cytometry, at 10 µM, actives lie on both sides
# [20] = molecular target: Guanine nucleotide-binding protein G(o) subunit alpha (Homo sapiens) (UniProt P09471); assay: modulators of RGS4-Galphao protein binding, confirmation, biochemical, single concentration, multiplexed bead flow cytometry (AID 1840; in the data active = binding response below about 74% or above about 130%; inactive = in between); settings: at 10 µM, actives lie on both sides
# [21] = molecular target: Guanine nucleotide-binding protein G(o) subunit alpha (Homo sapiens) + Regulator of G-protein signaling 19 (Homo sapiens) (UniProt P09471+P49795); assay: regulators of RGS19-Galphao binding, confirmation, biochemical, single point, multiplexed bead flow cytometry (AID 1841; in the data active = response below about 50% or above about 160%; inactive = in between;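 also: 100% = no compound control and 0% = blank background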); settings: bead-based flow cytometry RGS19-Galphao binding; at 10 µM; actives lie on both sides
# [22] = measured here: daughter cell gate
# [23] = measured here: mother cell gate
# Guanine nucleotide-binding protein G(o) subunit alpha (Homo sapiens), sequence (P09471 whole entry, looked up): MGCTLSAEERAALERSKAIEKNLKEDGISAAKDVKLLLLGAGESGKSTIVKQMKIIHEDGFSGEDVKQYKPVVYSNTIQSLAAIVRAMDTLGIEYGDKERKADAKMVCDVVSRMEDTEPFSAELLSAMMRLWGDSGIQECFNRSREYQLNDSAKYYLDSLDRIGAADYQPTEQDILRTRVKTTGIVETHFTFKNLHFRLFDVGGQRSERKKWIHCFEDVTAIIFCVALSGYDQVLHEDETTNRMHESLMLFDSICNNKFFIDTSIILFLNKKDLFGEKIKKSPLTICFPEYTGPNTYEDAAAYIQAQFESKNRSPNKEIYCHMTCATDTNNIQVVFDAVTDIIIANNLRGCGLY
# GTPase HRas (Homo sapiens), sequence (P01112 whole entry, looked up): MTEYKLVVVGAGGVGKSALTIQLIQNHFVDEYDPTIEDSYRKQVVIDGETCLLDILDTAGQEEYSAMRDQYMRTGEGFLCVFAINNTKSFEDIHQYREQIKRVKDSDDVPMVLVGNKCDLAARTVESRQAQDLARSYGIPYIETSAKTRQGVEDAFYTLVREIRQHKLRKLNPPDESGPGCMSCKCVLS
# Cell division control protein 42 homolog (Homo sapiens), sequence (P60953 whole entry, looked up): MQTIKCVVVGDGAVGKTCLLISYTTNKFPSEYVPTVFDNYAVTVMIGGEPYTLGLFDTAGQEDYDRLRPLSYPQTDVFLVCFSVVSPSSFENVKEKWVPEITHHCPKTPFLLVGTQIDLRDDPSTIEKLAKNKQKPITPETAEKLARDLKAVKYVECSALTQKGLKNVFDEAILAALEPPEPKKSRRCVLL
# Guanine nucleotide-binding protein G(o) subunit alpha (Homo sapiens) + Regulator of G-protein signaling 19 (Homo sapiens), sequence (P09471 whole entry, looked up): as the sequence (P09471 whole entry, looked up) above
# Guanine nucleotide-binding protein G(o) subunit alpha (Homo sapiens) + Regulator of G-protein signaling 19 (Homo sapiens), sequence (P49795 whole entry, looked up): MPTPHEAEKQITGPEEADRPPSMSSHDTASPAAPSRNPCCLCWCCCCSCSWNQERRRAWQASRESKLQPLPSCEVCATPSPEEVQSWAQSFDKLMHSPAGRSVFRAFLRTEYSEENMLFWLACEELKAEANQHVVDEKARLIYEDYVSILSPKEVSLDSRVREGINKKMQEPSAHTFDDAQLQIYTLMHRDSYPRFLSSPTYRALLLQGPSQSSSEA
# Regulator of G-protein signaling 16 (Homo sapiens) + Guanine nucleotide-binding protein G(o) subunit alpha (Homo sapiens), sequence (O15492 whole entry, looked up): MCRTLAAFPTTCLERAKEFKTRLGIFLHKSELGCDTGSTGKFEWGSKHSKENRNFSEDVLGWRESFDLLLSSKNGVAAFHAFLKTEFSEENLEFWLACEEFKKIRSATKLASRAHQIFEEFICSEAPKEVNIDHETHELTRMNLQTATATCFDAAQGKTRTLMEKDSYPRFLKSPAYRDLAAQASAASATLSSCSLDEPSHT
# Regulator of G-protein signaling 16 (Homo sapiens) + Guanine nucleotide-binding protein G(o) subunit alpha (Homo sapiens), sequence (P09471 whole entry, looked up): as the sequence (P09471 whole entry, looked up) above
compound,measurement,setting,value
CS(=O)(=O)N1N=C(c2ccccc2)CC1c1ccc2c(c1)OCO2 (centres undefined),outcome,[1],inactive
same,"fluorescence, percent of control (lower = inhibition)",[2],112%
same,"GTP binding, percent of control",[3],120%
same,outcome,[4],inactive
same,"GTP binding signal, raw median fluorescence (lower = inhibition) (MCF (arbitrary fluorescence units))",[5],247
same,outcome,[6],inactive
same,GFP response vs DMSO,[7],136% (inactive)
same,GFP response vs DMSO,[7]; [22],137%
same,GFP response vs DMSO,[7]; [23],135%
same,GFP response relative to DMSO,[8],449% (active)
same,GFP response relative to DMSO,[8]; measured here: daughter cell gate response,466%
same,GFP response relative to DMSO,[8]; measured here: mother cell gate response,439%
same,GFP response vs DMSO,[9],1140% (active)
same,"GFP response, % of DMSO",[10],204% (active)
same,"GFP response, % of DMSO",[11],436% (active)
same,"GFP response, % of DMSO",[11]; [22],437%
same,"GFP response, % of DMSO",[11]; [23],413%
O=C(OCC1O[C@@H](OC(=O)c2cc(O)c(O)c(O)c2)[C@@H](OC(=O)c2cc(O)c(O)c(O)c2)[C@@H](OC(=O)c2cc(O)c(O)c(O)c2)[C@@H]1OC(=O)c1cc(O)c(O)c(O)c1)c1cc(O)c(O)c(O)c1 (some centres undefined),outcome,[1],inactive
same,"fluorescence, percent of control (lower = inhibition)",[2],21.1%
same,"GTP binding, percent of control",[3],58.6%
same,outcome,[4],inactive
same,"GTP binding signal, raw median fluorescence (lower = inhibition) (MCF (arbitrary fluorescence units))",[5],145
same,outcome,[6],inactive
same,RGS16–Galpha-o binding response,[12],51.1%
same,RGS19–Galpha-o binding response,[13],-410%
same,RGS7–Galpha-o binding response,[14],20.5%
same,RGS8–Galpha-o binding response,[15],46.9%
same,inhibition,[16],-1.9% (inactive)
same,binding response (% of control),[17],35.2% (active)
same,response (percent of control binding),[18],-10.3% (active)
same,response (% of control binding),[19],29.8% (active)
same,binding response (% of control),[20],-1.02% (active)
same,response (percent of control binding),[21],46.8% [inhibitor] (active)
O=C(NNC(=S)NCc1ccc(Cl)cc1)c1ccc(Br)o1,outcome,[1],inactive
same,"fluorescence, percent of control (lower = inhibition)",[2],28.8%
same,"GTP binding, percent of control",[3],74.4%
same,outcome,[4],inactive
same,outcome,[6],inactive
O=C(O)c1ccccc1Oc1ccccc1,outcome,[1],inactive
same,"fluorescence, percent of control (lower = inhibition)",[2],83.7%
same,"GTP binding, percent of control",[3],100%
same,"GTP binding signal, raw median fluorescence (lower = inhibition) (MCF (arbitrary fluorescence units))",[5],65
same,outcome,[6],inactive
O=C(C#Cc1ccc(F)cc1)c1ccc([N+](=O)[O-])cc1,"fluorescence, percent of control (lower = inhibition)",[2],39.2%
same,"GTP binding, percent of control",[3],142%
same,outcome,[4],inactive
same,"GTP binding signal, raw median fluorescence (lower = inhibition) (MCF (arbitrary fluorescence units))",[5],48.4
same,outcome,[6],inactive
O=C(NCc1ccc2c(c1)OCO2)c1ccc(CSCc2cccc(Cl)c2)o1,"fluorescence, percent of control (lower = inhibition)",[2],31%
same,"GTP binding, percent of control",[3],76.4%
same,outcome,[4],inactive
same,"GTP binding signal, raw median fluorescence (lower = inhibition) (MCF (arbitrary fluorescence units))",[5],266
same,outcome,[6],inactive
CCn1nc(C(=O)OCC(=O)c2cc(C)n(Cc3cccs3)c2C)c2ccccc2c1=O,outcome,[1],inactive
same,"fluorescence, percent of control (lower = inhibition)",[2],46.9%
same,"GTP binding, percent of control",[3],64.2%
same,outcome,[4],inactive
same,outcome,[6],inactive
Cc1cc(C(=O)O)sc1CNCc1ccccc1Cl,outcome,[1],inactive
same,"fluorescence, percent of control (lower = inhibition)",[2],60.4%
same,"GTP binding signal, raw median fluorescence (lower = inhibition) (MCF (arbitrary fluorescence units))",[5],33.9
Cc1cc(NC(=O)CSc2nc(-c3ccccc3)c(C#N)c(=O)[nH]2)no1,outcome,[1],inactive
same,"fluorescence, percent of control (lower = inhibition)",[2],45.4%
same,outcome,[4],inactive
O=C(O)CCN1C(=O)/C(=C/c2ccc(-c3nc4ccccc4s3)o2)SC1=S,outcome,[1],inactive
same,"fluorescence, percent of control (lower = inhibition)",[2],32.8%
same,"GTP binding, percent of control",[3],53.9%
same,outcome,[4],inactive
same,outcome,[6],inactive
O=C(O)c1ccccc1NCc1ccccc1Cl,outcome,[1],inactive
same,"fluorescence, percent of control (lower = inhibition)",[2],65.3%
same,"GTP binding, percent of control",[3],88.6%
same,outcome,[4],inactive
same,outcome,[6],inactive
NS(=O)(=O)c1ccc(N2N=C(c3ccccc3)CC2c2ccccc2)cc1 (centres undefined),outcome,[1],inactive
same,"GTP binding, percent of control",[3],68% and 97.6%
same,outcome,[4],inactive
same,"GTP binding signal, raw median fluorescence (lower = inhibition) (MCF (arbitrary fluorescence units))",[5],223 and 99.4
same,outcome,[6],inactive
COc1cc(/C=N\NC(=O)c2sc(N)nc2C)cc(OC)c1OC,outcome,[1],inactive
same,"fluorescence, percent of control (lower = inhibition)",[2],39.4%
same,"GTP binding, percent of control",[3],51.7%
same,outcome,[4],inactive
same,outcome,[6],inactive
CN1C(=O)N(C)c2ccc(C=O)c3cccc1c23,outcome,[1],inactive
same,"fluorescence, percent of control (lower = inhibition)",[2],36.5%
same,"GTP binding, percent of control",[3],82.8%
same,outcome,[4],inactive
same,outcome,[6],inactive
